Assay outcomes from PubChem BioAssay.
Shown are actives, neighbours in structure and some others; about 19% of the full set was active somewhere.
DT40 TDP1 no CPT: qHTS for Inhibitors of human tyrosyl-DNA phosphodiesterase 1 (TDP1): qHTS in cells in absence of CPT. DT40 Tdp1-/- hTDP1 cells, no CPT, ATP luminescence, 48 h. Potency, µM (series often up to 46.2 µM), hits mostly inhibitors. hit rate 15% among 420,000; also: nearly all actives have a fitted effect of over 55% in size
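Readout: luminescence from CellTiter-Glo after 30 min in the dark at RT. Cells: DT40 Tdp1-/- with stable hTDP1, 400/well. Exposure: compounds alone, ≥48 hr, 37 °C.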
HT1080 IDH1KD tx: toxicity to HT-1080 IDH1 knockdown cells (counter line); HT-1080 IDH1 knockdown viability, ATP luminescence, 48 h; hit rate 2% among 360,000; Potency, µM (top dose mostly 46.1 µM), hits mostly cytotoxic
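IDH1KD HT-1080 cells, 750/well, RPMI + 5% FBS; compound pinned after 2 h settling; 48 h, 37 °C; CellTiter-Glo luminescence; % activity normalised to DMSO and no-cell wells; curves fitted, classed by r2 and efficacy.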
TDP1 cell CPT: DT40-hTDP1 cell growth loss with CPT. chicken DT40 Tdp1-/-;hTDP1 cells + 20 nM CPT, ATP luminescence, 48 h. Potency, µM (series often up to 46.2 µM), usual class: inhibitors. hit rate 12% among 420,000. AID 686979; also: nearly all actives have a fitted effect of over 55% in size
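Chicken DT40 Tdp1-/- cells complemented with human TDP1, 400 cells/well, exposed to compounds plus 20 nM camptothecin for at least 48 h at 37 C; viability read as ATP content by CellTiter-Glo luminescence.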
HT1080NT lethal: kills 2HG-producing HT-1080-NT fibrosarcoma cells; HT-1080-NT fibrosarcoma viability, CellTiter-Glo ATP luminescence, 48 h; hit rate 1.6% among 360,000; Potency, µM (titrated, usually from 46.1 µM), usual class: cytotoxic;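 also: NT is the 2HG producing partner of a matched IDH1 knockdown line; nearly all actives have a fitted effect of over 55% in size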
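A 48-hour cytotoxicity screen used HT-1080-NT cells plated 2 hours before compound delivery. ATP-based CellTiter-Glo luminescence measured viability, normalized to DMSO and no-cell controls.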
IL1B secr inh: inflammasome signaling inhibition, IL-1 beta readout | AID 743279 | hit rate 4.7% among 360,000 | activity change, % at 57.5 µM | THP-1 LPS/ATP IL-1B secretion, AlphaLISA, 16 h; stronger effect = lower value; in the data active = activity change below about -50%; inconclusive = mostly about -30% to -49%
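THP-1 cells pretreated 1 hr with compounds (up to 57.5 uM final), then stimulated with LPS (250 ng/mL final) plus ATP (1.25 mM final); secreted IL-1B measured by AlphaLISA after 16 hr, decreased signal indicating inhibition.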
Hits are given with their value; i = inactive; ? = inconclusive; nt = not tested or not shown; [ ] = dose if it differs, or a comment. Unless noted, calls follow the shape of the dose curve; as a rule, active = well fitted curve in the direction sought with a large enough effect; inconclusive = small, poorly fitted or top-dose-only effect, or another doubt; inactive = no such curve, though single readings can be large; an effect the other way counts as inactive or inconclusive.

SMILES	DT40 TDP1 no CPT	HT1080 IDH1KD tx	TDP1 cell CPT	HT1080NT lethal	IL1B secr inh
C[n+]1c(-c2ccccc2)sc([S-])c1-c1ccccc1	9.2µM	i	23.1µM	i	i
O=C(Nc1cc(S(=O)(=O)N2CCOCC2)ccc1N1CCCC1)c1ccc(F)cc1	?	i	13µM	i	i
Cc1cc(C)c(NC(=O)CCc2c(C)noc2C)c(C)c1	i	i	i	i	i
COc1ccccc1C(=O)NCC(c1cccs1)N1CCc2ccccc21 (configuration not stated)	18µM	i	21µM	i	i
COc1cc(-c2nc3ccccn3c2NCc2ccccc2)ccc1SC1CCCCC1	?	?	26µM	?	i
Cc1cccc(C(O)c2ncc(-c3ccccc3F)[nH]2)c1C (configuration not stated)	?	i	i	i	i
CN(C)CC(=O)Nc1cc(C(F)(F)F)ccc1Cl	i	i	i	i	i
COc1ccc(Cl)cc1NC(=O)CN1C(=O)NC(Cc2c[nH]c3ccccc23)C1=O (configuration not stated)	?	i	?	i	-56.5
CC(C)CC(NC(=O)C1CCC(C)CC1)C(=O)Nc1ccc2c(c1)OCCO2 (configuration not stated)	i	i	i	i	i
COc1ccccc1OCCOCCOc1c(C)cc(C)cc1Br	23µM	i	?	i	i
Cc1ccc(C(=O)CSc2nnc(COc3cccc4cccnc34)o2)cc1	23µM	?	10µM	?	?
CCN1/C(=C/c2ccc3cc(C)ccc3[n+]2CC)Sc2ccc3sccc3c21	0.58µM	0.92µM	0.92µM	?	i
CSc1nc(C)c2cc(C)oc2n1	i	i	i	i	i
COc1cc(/C=C/CN2CCOc3ccc(C(O)c4cccnc4)cc3C2)ccc1O (configuration not stated)	?	nt	i[9.04 µM]	nt	nt
COc1ccc(/C=c2\s/c(=C\C(=O)C(C)(C)C)[nH]c2=O)cc1O	?	i	15µM	i	?
CN1CCN(C2CCCCC2NS(=O)(=O)c2ccc(Cl)cc2)CC1 (configuration not stated)	i	i	i	i	i
CC(C)(C)c1ccc(Cn2cnc(-c3ccc([N+](=O)[O-])cc3)c2)cc1	23µM	i	23µM	i	?
Cn1cnc(S(=O)(=O)N2CCCCC2c2cc(C(=O)Nc3cccc(C#N)c3)no2)c1 (configuration not stated)	i	i	?	i	i
COc1cccc(Cn2c(=O)c(-c3cc(F)cc(F)c3)nc3cnc(N4CCN(C)CC4)nc32)c1	i	nt	i	nt	nt
CCOC(=O)c1c(NC(=O)/C=C/c2ccc(OCC)cc2)sc2c1CCC2	i	nt	i	nt	nt
CC(=O)Nc1cccc(NC(=O)CSc2ccc(-c3ccccn3)nn2)c1	?	?	?	i	i
O=C(c1cc([N+](=O)[O-])ccc1N1CCOCC1)N1CCN(c2ccc([N+](=O)[O-])cc2)CC1	15µM	i	13µM	i	i
COc1cccc(Cn2c(=O)c(-c3ccc(Cl)cc3)nc3cnc(N4CCN(C)CC4)nc32)c1	i	nt	i	nt	nt
CCOC(=O)CSc1nc2ccccc2c(=O)n1-c1ccc(C)cn1	i	i	i	i	i
Cc1ccccc1-c1nc(S(=O)(=O)c2ccc(Cl)cc2)c(NCCN2CCOCC2)o1	?	?	?	i	-52
SMILES	DT40 TDP1 no CPT	HT1080 IDH1KD tx	TDP1 cell CPT	HT1080NT lethal	IL1B secr inh
CC(C)(C)NC(=O)C(c1cccs1)N(Cc1ccc(F)cc1)C(=O)c1csnn1 (configuration not stated)	?	i	?	i	i
O=C(Nc1ccccc1)c1ccc[n+](Cc2ccc([N+](=O)[O-])cc2)c1	i	i	i	i	-59.2
CC(OC(=O)C1=COCCO1)C(=O)Nc1ncc(Cl)cc1Cl (configuration not stated)	i	i	?	i	i
COc1ccc(NC(=O)CN(C)C(=O)C2=NN(c3ccccc3)C(=O)CC2)cc1	i	i	i	i	i
COc1ccc(/C=C/c2cccc[n+]2C)c(O)c1	18µM	i	?	i	i
COc1ccc(S(=O)(=O)N(C)c2ccc(C(=O)N3CCOCC3)cc2)cc1	?	i	i	i	i
Cc1ccc(NS(=O)(=O)c2ccc(C(=O)N3CCN(c4ncccn4)CC3)cc2)cc1	7.3µM	i	?	i	i
COc1ccc(CCNC(=O)c2cc(Sc3cccc(Cl)c3)nc3ccccc23)cc1OC	7.31µM	nt	8.2µM	nt	nt
CC1CCCC(C)N1CCCNC(=O)c1nn(C)c2c1CSc1ccccc1-2 (configuration not stated)	i	i	i	i	?
CC(C)COc1cccc(C(=O)Nc2ccc(N3CCOCC3)cc2N2CCOCC2)c1	13µM	i	?	i	i
NS(=O)(=O)c1ccc(N=Nc2ccc(O)c3ncccc23)cc1	2.3µM	23µM	2.6µM	?	i
CCOC(=O)c1c(NC(=O)c2cccc(N3C(=O)CCC3=O)c2)sc2c1CCN(CC)C2	i	i	i	i	i
Cc1cccc(C)c1OCC(O)CNS(=O)(=O)c1ccccc1C(=O)N1CCCCC1 (configuration not stated)	21µM	i	18µM	i	i
O=C(c1cccc([N+](=O)[O-])c1)N1CCCC(C(=O)N2CCN(c3ccccc3)CC2)C1 (configuration not stated)	i	i	i	i	i
O=C1CN(C(=O)c2ccccc2C(=O)O)c2ccccc2N1	i	i	i	i	i
CC(=O)c1cccc(NC(=O)C2CCCN2S(=O)(=O)c2ccccc2C(F)(F)F)c1 (configuration not stated)	i	i	i	i	i
Cc1nc2ccccc2c(=O)n1/N=C/c1c(O)ccc2ccccc12	18µM	?	?	?	i
COC(=O)c1nn(-c2ccc(OC)cc2)c(=O)cc1O	i	i	i	i	i
OCCCNc1ncnc2sc3c(c12)CCN(Cc1ccccc1)C3	18µM	i	?	i	i
COc1cccc2sc(N(Cc3cccnc3)C(=O)c3ccco3)nc12	?	nt	16µM	nt	nt
Cc1cccc(NCc2cc(Cl)cc(Cl)c2O)n1	i	i[9.24 µM]	i	?	-50.5
NC(=S)N1OC[C@@H]2COc3ccc4ccccc4c3[C@@H]21	18µM	?	18µM	?	-93
CCN=C1S/C(=C\c2ccc(N3CCOCC3)cc2C)C(=O)N1CC	2.3µM	i	2.9µM	i	i
